# Assay outcomes deposited in PubChem BioAssay by National Center for Advancing Translational Sciences (NCATS).
# NTMT1 inh = Primary qHTS for Inhibitors of N-terminal methyltransferase 1 (NTMT1): MTaseGlo Assay; Potency, µM (top dose mostly 114 µM), most hits filed as inhibitors; actives 2.5% (n = 59,000); NTMT1 MTase-Glo SAH luminescence, purified enzyme; also: nearly all actives have a fitted effect of over 65% in size
# Target sequence (Q9BV86 whole entry, looked up): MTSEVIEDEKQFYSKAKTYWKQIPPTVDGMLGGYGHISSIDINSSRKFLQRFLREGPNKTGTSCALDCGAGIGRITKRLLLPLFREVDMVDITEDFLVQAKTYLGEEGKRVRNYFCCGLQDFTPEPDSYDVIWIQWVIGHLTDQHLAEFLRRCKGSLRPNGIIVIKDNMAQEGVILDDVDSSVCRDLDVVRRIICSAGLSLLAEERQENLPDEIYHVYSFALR
# GALC G270D up = A Novel Cell-Based Assay to Identify Small Molecules for B -Galactocerebrosidase. Potency, µM (series often up to 57.5 µM), actives largely listed as activators. 145M-Twi-hGALC-G270D cells, HMU-beta-Gal fluorescence, 48 h. actives 0.1% (n = 45,000). P54803; also: nearly all actives have a fitted effect of over 65% in size
#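 qHTS, 1536-well; 145M-Twi-hGALC-G270D cells (WT line also made) in DMEM/F12 + 10% FBS; compound incubation on live cells; HMU-β-gal 0.1 mM final, pH 5.2, NaTC; carbonate stop; fluorescence increase = enhanced residual activity.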
# GALK inhibitor = qHTS Assay for Inhibitors of Human Galactokinase (GALK): NCGC Sytravon Library Screen; 44,000 tested, under 10 active; recombinant GALK, Kinase-Glo ATP luminescence, 1 h; AID 1347072, 2019; Potency, µM (series often up to 57.5 µM), hits mostly inhibitors
#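 Luminescent ATP-depletion readout (Kinase-Glo Plus) after 1 h room-temperature incubation of human GALK (5 nM) with galactose 100 µM and ATP 35 µM, pH 8.0 HEPES/Mg2+ buffer; compounds tested in qHTS format.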
# FH mod = Identification of activators of human fumarate hydratase by quantitative high-throughput screening. Fumarate hydratase, mitochondrial (Homo sapiens), P07954. FH coupled MDH/diaphorase resazurin fluorescence, 15 min. Potency, µM (top dose mostly 79.9 µM), actives largely listed as inhibitors. actives 0.22% (n = 54,000); also: the screen sought activators but most active calls are inhibition curves; nearly all actives have a fitted effect of over 45% in size
# PTAP-TSG101 blk = qHTS Validation Assay for Inhibitors of HIV-1 Budding by Blocking the Interaction of PTAP/TSG101: Sytravon Library Screen. AID 1347069, 2019. Potency, µM (top dose mostly 115 µM), hits mostly inhibitors. Tumor susceptibility gene 101 protein (Homo sapiens), Q99816. 44,000 tested, under 10 active. Fluorescence polarization, FITC-PTAP peptide/Tsg101, 20 min
#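 Steps: Tsg101 binding domain (10 uM final) in HEPES pH 7.5/NaCl/Tween 20/EDTA/TCEP; add compound; add FITC-PTAP peptide (50 nM final); incubate 20 min r.t.; read polarization.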
# B2AR arrestin ag = qHTS assay of beta-arrestin-biased ligands of beta2-adrenergic receptor: NCGC Sytravon Library Screen; HTLA Tango cells, beta-arrestin recruitment, luciferase luminescence, 18 h; Potency, µM (doses to about 46.1 µM), hits mostly activators; Beta-2 adrenergic receptor (Homo sapiens), P07550; 44,000 tested, under 10 active
#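 Receptor–beta-arrestin recruitment read by tTA-responsive luciferase: compound titrations (up to 46 µM) incubated 18 h with Tango cells, then luminescent substrate 15 min at room temperature. Concentration-response fits classified by r2, efficacy and activity.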
# Hits are given with their value; i = inactive; ? = inconclusive; nt = no result given; ! = not active in a repeat; [ ] = dose if it differs, or a comment. This excerpt belongs to a sample that is enriched for hits. Calls follow the shape of the dose curve; as a rule, active = well fitted curve in the direction sought with a large enough effect; inconclusive = small, poorly fitted or top-dose-only effect, or another doubt; inactive = no such curve, though single readings can be large; an effect the other way counts as inactive or inconclusive.
SMILES,NTMT1 inh,GALC G270D up,GALK inhibitor,FH mod,PTAP-TSG101 blk,B2AR arrestin ag
FC(F)(F)c1ccccc1-c1nc(NCc2ccc(Br)cc2)c2ccccc2n1,i,nt,nt,nt,nt,nt
Cn1c(=O)nc2n(-c3ccc(Cl)c(Cl)c3)c3cc(Cl)ccc3cc-2c1=O,?,i,i,i,i,i
Nc1n[n+]([O-])c2ccccc2[n+]1[O-],i,nt,nt,nt,nt,nt
CC1CCCN(CCCNC(=O)c2cc(Sc3ccc(F)cc3)nc3ccccc23)C1 (stereo unspecified),i,i,i,i,i,i
O=S(=O)(Nc1ccc(-c2cccnc2)c2cccnc12)c1cccc(C(F)(F)F)c1,i,nt,nt,nt,nt,nt
O=[S+]([O-])(Nc1ccccc1)c1ccc(NCc2cccc(C(F)(F)F)c2Cl)cc1,i,nt,nt,nt,nt,nt
C=C1C2CCC3C(CCC4[C@@]3(C)CCC[C@@]4(C)C(=O)O)(C2)[C@@H]1OC(=O)/C(C)=C\C (stereo partly specified),i,nt,nt,i,nt,nt
COC(=O)c1cccc(NC(=O)c2nsc3ccccc23)c1,45µM,i,i,i,i,i
Cc1c(C(=O)OC[C@H]2CCCO2)[nH]c2c1C(=O)CC(c1ccco1)C2 (stereo partly specified),50.1µM,nt,nt,nt,nt,nt
CCCCCCCCCCCCCCCC[N+](C)(C)CCN(Cc1ccc(OC)cc1)c1ncccn1,25.1µM,i,nt,i,nt,nt
CCOc1ccc(CCNC(=O)c2cc3c(-c4ccc(OC)c(OC)c4)nn(C)c3s2)cc1OCC,i,i,i,?,i,i
COc1ccc(OC)c2sc(N3CCN(C(=O)c4ccco4)CC3)nc12,i,i,i,i,i,i
Cc1cc(Br)ccc1NC(=O)CN1C(=O)c2cccnc2Sc2ccccc21,79µM,i,i,i,i,i
Nc1ccc2cc3ccc(N)cc3nc2c1,35.5µM,i,nt,i,nt,nt
COc1cccc(NC(=O)c2c(C)oc3nc(C)nc(N4CCCC4)c23)c1,89.1µM,i,i,i,i,i
CCOc1ccc(NC2SC(=O)N(Cc3ccccc3)C2=O)cc1 (stereo unspecified),i,i,i,40µM[activator],i,i
Nc1c(-c2ccncc2)cc[nH]c1=O,79µM,nt,nt,nt,nt,nt
CN1CCN(C(=O)c2ccc(Nc3nccc(-c4cccs4)n3)cc2Cl)CC1,i,nt,nt,i,nt,nt
CC[C@@H]1C(=O)N(C)c2cnc(Nc3ccc(C(=O)NC4CCN(C)CC4)cc3OC)nc2N1C1CCCC1,25µM!,nt,nt,i,nt,nt
CC(=O)OC1CC(O)(C(C)C)C2C(OC(=O)c3ccc(O)cc3)C=C(C)C(=O)CC12C (stereo unspecified),i,nt,nt,i,nt,nt
FC(F)(F)c1ccccc1-c1nc(NCc2ccc(-c3cccnc3)cc2)c2[nH]cnc2n1,i,nt,nt,nt,nt,nt
CC1(C)C(=O)N2c3ccccc3[C@]3(CC(n4cnc5ccccc5c4=O)C(=O)O3)[C@H]2N1O (stereo partly specified),i,nt,nt,i,nt,nt
O=C(Nc1cccc2c(=O)cc(-c3nn[nH]n3)oc12)c1ccc(OCCCCc2ccccc2)cc1,17.8µM,i,nt,?,nt,nt
Cc1ccc(Nc2c(-c3ccc(C)o3)nc3cccc(C)n23)cc1,7.94µM,i,i,?,i,i
Cc1cc(N)c2cc(NC(=O)Nc3ccc4nc(C)cc(N)c4c3)ccc2n1,20µM,i,nt,i,nt,nt
COc1ccc(N2CCN(c3oc(/C=C/c4ccccc4OC)nc3C#N)CC2)cc1,89.1µM,i,i,i,i,i
Oc1cccc(Nc2ccnc3cc(-c4cccc(CN5CCOCC5)c4)sc23)c1,i,nt,nt,i,nt,nt
